The source of these data is PubChem BioAssay (EPA / NIEHS).

Calls of active or inactive are those of the source. Rule for the calls: active = hit-call score of the fitted dose curve at least 0.9, where 1 is the maximum; inactive = score below 0.9.

The first assay is described as follows: ATG_M_61_CIS: Attagene CIS-FACTORIAL HepG2 Assay for M61 Transcription Factor (Internal Marker) (AID 2282937). Conditions: HepG2 Attagene CIS-FACTORIAL M61 internal marker reporter; actives raise or lower the signal. A digest of the protocol:
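Transfect HepG2 with MRTUs; dose 24 h; isolate RNA; reverse-transcribe with DNase I treatment; PCR-amplify, FAM-label and cut with HpaI for 2 h at 37 C; resolve by CE. Bidirectional fitting against DMSO.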
For `c1ccc2c(c1)-c1cccc3cccc-2c13`, the compound was called inactive.

Take `ClC1=C(Cl)C2(Cl)C3C(Cl)C=CC3C1(Cl)C2(Cl)Cl` (configuration not stated): the result was inactive.

Turning to `COC(=O)c1ccccc1N`, the outcome was inactive.

Turning to `c1ccc(NNc2ccccc2)cc1`, the compound was classed as inactive.

As to `c1ccc(C2CO2)cc1` (configuration not stated), the compound was called inactive.

As to `c1ccc2c(c1)oc1ccccc12`, the result was inactive.

As for `O=Cc1ccco1`, the call was inactive.

Regarding `CCC(C)c1ccc(O)cc1` (configuration not stated), the compound was called inactive.

As for `CCOc1cccc(C2(N3CCN(c4ccccc4)CC3)CCC(C)CC2)c1` (configuration not stated), the result was inactive.

In the case of `COP(=S)(OC)SCN1C(=O)c2ccccc2C1=O`, the outcome was inactive.

With `[Cl-].[Cl-].[Hg+2]`, the compound was called inactive.

In the case of `CCN(CC)N=O`, the call was inactive.

For the compound `O=C(N[C@H](c1ccccc1)[C@@H]1CN2CCC1CC2)c1c(Cl)ccc(C(F)(F)F)c1Cl`, the result was inactive.

A further assay in a line: ATG_EGR_CIS: Attagene CIS-FACTORIAL HepG2 Assay for human Early Growth Response 1 (EGR1) (AID 2282938). Conditions: HepG2 Attagene CIS-FACTORIAL EGR reporter mRNA; actives raise or lower the signal. The essentials:
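After a 24 h treatment of transiently transfected HepG2 cells, total RNA was reverse-transcribed and reporter sequences PCR-amplified, labelled and run on capillary electrophoresis. Reporters sit under cis-regulatory promoters sensing endogenous factors.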
As to `Nc1ccc(N=Nc2ccccc2)cc1`, the AC50 (usually the midpoint of the concentration-response curve, whichever way the signal moves) is 50.6 µM (active).

With `O=C(O)C1C2CCC(O2)C1C(=O)O` (configuration not stated), the result was inactive.

Take `O=C(Nc1ccccc1)c1ccccc1I`: the compound was called inactive.

With `CC(O)CCO` (configuration not stated), the call was inactive.

For the compound `CC(C)(C)OOC(C)(C)CCC(C)(C)OOC(C)(C)C`, the outcome was inactive.

Regarding `O=C(Oc1ccc(Br)cc1)N1CCN2CCC1CC2`, the compound was classed as inactive.

For the compound `[O-][Cl+]O`, the result was inactive.

In the case of `Nc1ccc(Cl)cc1N`, the AC50 was 28.2 µM (active).

For the compound `COc1cc(C=O)cc2c1[C@H](COC(N)=O)[C@]1(OC(C)=O)ON2C[C@H]2[C@@H]1N2C(C)=O`, the result was inactive.

`Nc1ccc([N+](=O)[O-])cc1`: the compound was called inactive.

For `OCCCBr`, the compound was classed as inactive.

For the compound `CNC(=O)Oc1cccc2c1OC(C)(C)C2`, the outcome was inactive.

With `N#CC(Br)(Br)C(N)=O`, the call was inactive.

Regarding `Clc1ccc(C(c2ccc(Cl)cc2)C(Cl)Cl)cc1`, the AC50 was 45.1 µM (active).
